From PubChem
hgDAF-12 ag: activates the H. glycines DAF-12 receptor ligand-binding domain; HEK293 GAL4-hgDAF12 UAS-luciferase reporter, agonist luminescence; normalized to butyrate control; activation, % at 6.8 µM; 370,000 tested, 1.8% active;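 active = activation above a cutoff set at the mean of all screened compounds plus 3 SD, cut at about 10% in these data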;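 note: 0% = DMSO wells and 100% = sodium butyrate wells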
DAX1 inh-1: blocks DAX1 repression of SF-1 activated StAR promoter; HEK293T StAR-luciferase reporter, SF-1/DAX-1 repression relief; inhibition, % at 6.8 µM; 370,000 tested, 1.1% active;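 active = inhibition above the mean over all tested compounds plus 3 SD, cut at about 3.6% in these data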;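 note: 0% = DAX-1 cells with DMSO and 100% = cells lacking DAX-1 with DMSO; higher inhibition means more luminescence from relief of DAX-1 repression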
DAX1 inh-2: NR0B1 (DAX1) inhibition | P51843 | HEK293 Gal4-DAX1 luciferase reporter, luminescence | inhibition, % at 6.75 µM | 340,000 tested, 0.99% active | AID 504766;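 active = inhibition above the mean over all tested compounds plus 3 SD, cut at about 4.2% in these data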;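 note: 0% = DAX1-transfected cells with DMSO and 100% = empty-vector control cells with DMSO; inhibition shows as a rise in luminescence from relieved DAX1 repression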
Target sequence (P51843 207-470 limits assumed): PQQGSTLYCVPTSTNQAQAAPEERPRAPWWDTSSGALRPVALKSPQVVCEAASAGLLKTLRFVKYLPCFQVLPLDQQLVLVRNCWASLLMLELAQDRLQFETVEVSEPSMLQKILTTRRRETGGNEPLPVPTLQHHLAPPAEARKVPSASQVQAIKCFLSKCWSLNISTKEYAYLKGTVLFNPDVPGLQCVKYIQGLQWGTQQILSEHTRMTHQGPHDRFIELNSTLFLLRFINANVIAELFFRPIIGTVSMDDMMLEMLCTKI
hcDAF12 agonist: H. contortus DAF-12 activation, primary screen | 370,000 tested, 1.4% active | AID 652067 | activation, % at 6.8 µM | HEK293 hcDAF-12 lit1-tk-luc reporter, luminescence; 0% DMSO, 100% Δ7-dafachronic acid;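 active = activation above the mean of all tested compounds plus 3 SD, cut at about 5.5% in these data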;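 note: 100% = response to 3 µM Δ7-dafachronic acid high control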
ssDAF-12 act: activators of S. stercoralis DAF-12 nuclear receptor | activation, % at 6.8 µM | HEK293 ssDAF-12/GRIP1 lit1-tk-luc reporter, luminescence; % of 3 µM dafachronic acid response | 370,000 tested, 1% active;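 active = activation above the mean over all tested compounds plus 3 SD, cut at about 0.9% in these data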;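 note: 0% = DMSO-only wells and 100% = 3 µM delta7-dafachronic acid wells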
LXR ag: LXR-beta agonism as hcDAF-12 counter-screen; shares compounds with hcDAF12 agonist; HEK293 Gal4-LXR tk-luc reporter, luminescence, 24 h; normalized: DMSO 0%, positive control 100%; activation, % at 6.8 µM; 3,400 tested, under 10 active;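 active = mean percent activation of the reporter above a cutoff set as the average over tested compounds plus their standard deviation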
Target sequence (P55055 whole entry, looked up, the tested form may be a part): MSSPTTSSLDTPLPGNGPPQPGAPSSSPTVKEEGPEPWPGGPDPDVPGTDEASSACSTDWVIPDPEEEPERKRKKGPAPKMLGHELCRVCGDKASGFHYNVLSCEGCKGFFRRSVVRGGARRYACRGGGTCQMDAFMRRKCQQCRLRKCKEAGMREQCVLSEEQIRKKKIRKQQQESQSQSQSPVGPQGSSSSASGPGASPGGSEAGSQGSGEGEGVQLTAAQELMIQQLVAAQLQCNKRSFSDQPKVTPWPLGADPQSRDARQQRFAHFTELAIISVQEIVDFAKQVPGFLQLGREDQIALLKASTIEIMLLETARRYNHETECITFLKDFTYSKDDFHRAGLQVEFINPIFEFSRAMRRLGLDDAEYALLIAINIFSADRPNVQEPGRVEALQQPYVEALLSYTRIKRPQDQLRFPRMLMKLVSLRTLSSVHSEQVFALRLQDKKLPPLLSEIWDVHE
hcDAF12 conf: hcDAF-12 agonism, confirmation assay; shares compounds with hcDAF12 agonist; HEK293 hcDAF-12 lit1-tk-luc reporter, luminescence; % of Δ7-dafachronic acid response; activation, % at 6.8 µM; 3,400 tested, 61% active; AID 743032;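 active = mean activation across triplicate tests above the threshold derived from the earlier primary screen, cut at about 5.5% in these data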;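 note: 0% = DMSO only wells and 100% = 3 µM Δ7-dafachronic acid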
* marks the source's active call; other numbers are inactive results; nt = no result shown. Rows were chosen to be rich in hits. Some 4.1% of all compounds tested hit in one or more screens of this group.

SMILES	hgDAF-12 ag	DAX1 inh-1	DAX1 inh-2	hcDAF12 agonist	ssDAF-12 act	LXR ag	hcDAF12 conf
Cc1nn(-c2nc3ccccc3s2)c(N)c1Sc1ccc(F)cc1	7.2	1.7	3.4	6.6*	0.8	0.8	13.8*
CCCCn1cnc2c(=O)[nH]ccc21	2.1	1.2	nt	0.8	-1.5	nt	nt
CC1(C(=O)NS(=O)(=O)C2CC2)CCCN(C(=O)c2ccco2)C1 (centres undefined)	1.2	-1.1	nt	-1.8	-1.3	nt	nt
CN[C@H]1C[C@H]2c3[nH]c4c(-c5ccc6c(c5)OCO6)cccc4c3CCN2C[C@H]1[C@H](C)O	-0.3	-0.7	nt	-2.7	-1.0	nt	nt
Cc1ccc(N=C2NC(=O)/C(=C/C=C/c3ccco3)S2)cc1	1.7	0.3	0.8	7.9*	-0.1	0.2	5.6
CCS(=O)(=O)Nc1ccc(-c2nc3cccnc3s2)cc1	11.0*	3.0	0.6	6.9*	0.9	2.1	7.7*
COc1cc2c(cc1OC)C(c1ccccc1)=NCC2	-0.5	-0.7	-1.5	7.8*	-0.9	-0.4	0.3
COc1cccc(CC2(CO)CCCN(Cc3cn(C)c4ccccc34)C2)c1 (centres undefined)	0.8	0.2	-1.1	1.5	0.3	nt	nt
N=C1C(=O)OCC1c1ccccc1NC(=O)c1ccc(F)cc1 (centres undefined)	-0.6	-0.5	1.0	0.1	0.3	nt	nt
Cc1ccc2nc(N3C(=O)C(O)=C(C(=O)c4ccc(C)o4)C3c3ccco3)sc2c1 (centres undefined)	11.0*	4.1*	0.1	8.1*	0.6	-0.1	3.4
C/C(=C\c1ccccc1)C(=O)NCc1ccco1	-0.4	0.4	2.0	4.5	-0.3	nt	nt
CN(C(=O)CSc1nnc(-c2ccncc2)n1-c1ccccc1)C1CCS(=O)(=O)C1 (centres undefined)	4.2	0.5	3.0	-0.5	-1.2	nt	nt
CN(C)c1oc(/C=C/c2ccccc2)nc1C#N	8.2	1.6	1.6	6.7*	0.1	0.7	5.5
O=C(C1=NN[C@@H]2C(=O)N(c3cccc(F)c3)C(=O)[C@H]12)c1ccc2ccccc2n1	2.8	1.8	0.3	9.0*	0.7	-0.2	2.6
Cc1cc(C(=O)Cn2nnc3ccccc3c2=O)c(C)n1Cc1cccs1	8.4	3.4	1.6	8.4*	0.9*	1.5	11.9*
CCc1cc(C(=O)NC2CCCc3c2cnn3-c2cccc(C)c2C)n(C)n1 (centres undefined)	-7.0	-9.4	nt	-4.3	-2.4	nt	nt
COc1ccc(C(C#N)N2N=C(c3ccccc3)CC2c2ccccc2)cc1OC (centres undefined)	7.0	2.1	2.3	8.7*	0.1	0.1	1.9
Cc1ccc(N2CCN(/N=C\c3cccnc3)CC2)cc1	-2.9	-0.2	nt	-1.4	-0.8	nt	nt
CCOC(=O)C(C(=O)Nc1nc2ccccc2s1)C1CCCCC1 (centres undefined)	3.3	-0.2	3.4	2.3	-0.2	nt	nt
Cc1cc(C(=O)CN2C(=O)c3ccccc3C2=O)c(C)n1Cc1cccs1	6.3	1.2	-0.1	3.2	-1.2	nt	nt
C[C@H]1C(=O)N2[C@@H](C[C@]3(c4c[nH]c5ccccc45)c4ccccc4N(S(=O)(=O)c4ccccc4)[C@H]23)C(=O)N1C	0.7	nt	nt	6.8*	-0.9	-0.3	1.8
COc1ccc(CNC(=O)COc2cc3c(c4oc(=O)cc(C)c24)CCC(C)(C)O3)cc1	-3.3	0.1	-0.4	1.8	-1.3	nt	nt
Cc1ccccc1C(=O)NC1CCN(Cc2nnnn2CCc2ccccc2)CC1	2.3	0.1	-1.2	-0.4	-1.4	nt	nt
Cc1ccc(NC(=O)C2(S(=O)(=O)c3ccc(C)cc3)CC2)cc1	nt	nt	0.0	nt	nt	nt	nt
O=C(O)c1ccccc1-c1noc(-c2ccccc2F)n1	11.8*	nt	nt	7.3*	0.2	0.5	4.9
SMILES	hgDAF-12 ag	DAX1 inh-1	DAX1 inh-2	hcDAF12 agonist	ssDAF-12 act	LXR ag	hcDAF12 conf
COc1ccc(-c2cc(-c3cc(C)ccc3O)[nH]n2)cc1	7.6	2.2	2.8	7.6*	1.2*	0.4	2.9
O=C(NCCc1cccs1)c1ccc(Cl)cc1	10.9*	3.0	-1.9	7.6*	0.6	0.8	2.5
CCOc1ccc(N(CC(=O)Nc2c(C)n(C)n(-c3ccccc3)c2=O)S(=O)(=O)c2ccc(C(C)(C)C)cc2)cc1	-3.0	-1.4	nt	-1.2	-1.4	nt	nt
Nc1ccc2nc(-c3ccc(Cl)cc3)[nH]c2c1	3.6	2.0	1.8	7.0*	-0.2	0.8	3.8
CS(=O)(=O)N1CCC[C@]2(CC[C@H](CCC#N)O2)C1	1.7	0.8	nt	-1.0	-0.7	nt	nt
Cc1c(C(=O)Nc2cccnc2Cl)oc2ccccc12	8.9	1.1	2.3	6.7*	0.6	1.3	6.8*
COCCNC(=O)C1CC(c2ccccc2[N+](=O)[O-])=NO1 (centres undefined)	1.1	0.3	2.5	-1.0	-1.3	nt	nt
O=C(/C=C/c1ccccc1Cl)Nc1cccc(S(=O)(=O)NC2=NCCCCC2)c1	2.4	0.1	-1.4	-3.5	-1.4	nt	nt
Cc1ccc(-n2nnc(-c3cnc4ccccc4c3)n2)cc1	9.7	1.7	5.1*	9.9*	1.6*	1.6	13.8*
CC1Cn2c(nnc2-c2ccc(F)cc2)S1 (centres undefined)	0.2	1.8	1.1	6.9*	1.0*	-0.1	1.6
C[C@H](O)[C@@H]1CN2CCc3ccc(N4CCOCC4)cc3[C@@H]2C[C@@H]1N(C)CC1CCCCC1	-0.9	-0.8	nt	0.0	-1.2	nt	nt
CNC(=S)N1CCN(C(=O)C2CCCO2)CC1 (centres undefined)	-1.7	-0.3	0.0	-0.2	-1.1	nt	nt
COc1ccc(OC)c(C(=O)Nc2c(O)ccc3ccccc23)c1	1.5	-0.1	-0.7	7.0*	-0.3	0.1	6.1*
C=CCN1[C@H](C#N)[C@@H](c2ccc(C#Cc3cccc(OC)c3)cc2)[C@H]1CO	-5.6	-0.9	nt	-5.1	-1.7	nt	nt
CCCCCNC(=O)C(c1ccncc1)n1c(=O)c(-c2cc3ccccc3[nH]2)nc2ccccc21 (centres undefined)	8.4	4.3*	nt	9.2*	0.9*	0.3	9.9*
Cc1c(-c2ccccn2)c(=O)[nH]n1-c1ccc(F)cc1	25.6*	4.2*	1.6	14.6*	1.8*	1.6	15.2*
O=C1c2cccc3cc([N+](=O)[O-])cc(c23)C(=O)N1CCN1CCCC1	-0.8	-1.8	1.7	44.5*	7.1*	1.5	16.7*
C(=C\c1ccco1)/c1ccc2ccccc2n1	2.2	0.7	nt	7.3*	0.2	1.1	13.2*
O=C(N1CCOCC1)N1[C@H](COCc2ccccc2)C=CS1(=O)=O	0.3	-1.6	nt	0.7	-0.8	nt	nt
O=C(C1CCC(C(=O)N2CCc3ccccc32)CC1)N1CCc2ccccc21 (centres undefined)	-0.1	-0.3	1.1	-0.1	-1.1	nt	nt
O=C(c1ccccc1)c1cc2ccccc2oc1=O	2.6	0.8	0.0	6.9*	0.2	0.1	4.7
